Source: PubChem BioAssay (National Center for Advancing Translational Sciences (NCATS))
The full list was thinned out, with hits kept by preference.
Methyltransferases: Primary Screen for Target Class Profiling of Small Molecule Inhibitors of Methyltransferases; purified enzyme, MTase-Glo SAH luminescence; stronger effect = lower value; calls only at 40 µM; hit rate 3.9% among 25,000; call rule not given here
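Each enzyme was reacted with SAM and its substrate, with compounds tested once at 40 uM; SAH formed was read by MTase-Glo luminescence.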
* = called active by the depositor; i = inactive; + = active, no number; ! = not active in a repeat. On the % scale 0 is the no-effect control and ±100 the full control effect.

SMILES	Methyltransferases
CC/C(=C(\c1ccc(O)cc1)c1ccc(OCCNC)cc1)c1ccccc1	i
C=C1C(O)C(O)C2(CC3C(C)=CCC4C(C)(C(=O)O)CCCC34C)OC2C1O (stereo not drawn)	i
O=C(Nc1ccc(F)c(Cl)c1)c1cnc(-c2ccccc2)nc1-c1ccncc1	i
Cc1cnc(Nc2ccc(OCCN3CCCC3)cc2)nc1Nc1cccc(S(=O)(=O)NC(C)(C)C)c1	+!
C=C(C)C1Cc2cc(C(=O)OC3OC(CO)C(O)C(O)C3O)ccc2O1 (stereo not drawn)	+
COc1ccccc1CN1C(=O)CSc2c(c3ccccc3n2C)C1C(=O)NCc1ccccc1 (stereo not drawn)	i
COc1ccc(CC(=O)NC[C@@H]2CC[C@H]3C[C@@H]2C3(C)C)cc1	i
COC(=O)N1CCN(Cc2cccc(NC(=O)Nc3ccc(C)nc3)c2F)CC1	i
C=C[C@H]1[C@H](O[C@@H]2O[C@H](CO)[C@@H](O)[C@H](OC(=O)/C=C/c3ccc(O)c(OC)c3)[C@H]2O)OC=C2C(=O)OCC[C@]21O	+
COc1ccc(-c2oc3ccc(C)cc3c(=O)c2O)cc1OC	+
CCN1CCN(Cc2ccc(Nc3ncc(F)c(-c4cc(F)c5nc(C)n(C(C)C)c5c4)n3)nc2)CC1	+
Cc1[nH]c2ccccc2c1CCNCc1ccc(/C=C/C(=O)NO)cc1	+
C=C1C(=O)O[C@@H]2/C=C(\C)CC/C=C(\C(=O)O[C@@H]3O[C@H](CO)[C@@H](O)[C@H](O)[C@H]3O)CC[C@@H]12	i
N#Cc1cccc(-c2c[nH]c3ncnc(N4CCOCC4)c23)c1	+
CCc1ccc(-c2cc3n(n2)CC(C)(C(=O)NC2CCCCC2)N(Cc2cccs2)C3=O)cc1 (stereo not drawn)	i
Nc1nc(NCCNc2ncc(-n3ccnc3)c(-c3ccc(Cl)cc3Cl)n2)ccc1[N+](=O)[O-]	+
Fc1ccc2c(c1)C1C=CCC1C(c1ccc(Cl)cc1)N2 (stereo not drawn)	i
COc1ccc2c(c1)OCC(C(=O)NCc1noc(-c3ccco3)n1)C2 (stereo not drawn)	i
CC1CCN(CCCNC(=O)CCc2nnc3n(Cc4ccc(Cl)cc4)c(=O)c4ccccc4n23)CC1	+
N=C(N)c1ccccc1	i
N#Cc1ccc(N2N=C3c4ccc(C(=O)O)cc4CC[C@@H]3[C@@H]2C2CCCC2)cc1Cl	+
C[C@@H]1C(=O)O[C@H]2[C@H]1CC[C@@]1(C)C(=O)C=C[C@@](C)(O)[C@H]21	i
C[S+](=O)([O-])c1cccc(NC(=O)Cc2c[nH]c3ncc(-c4cccnc4)cc23)c1	i
CCc1ccc(C2c3cccn3-c3sc4c(c3CN2C(=O)NCCCOC)CCCC4)cc1 (stereo not drawn)	i
CCCN1C(=O)c2c(C(=O)NCCc3cccs3)ncn2CC1(C)C(=O)NCCC(C)C (stereo not drawn)	i
SMILES	Methyltransferases
CCOC(=O)c1cc2n(n1)CC(C)(C(=O)NCc1ccccc1)N(Cc1cc(OC)ccc1OC)C2=O (stereo not drawn)	i
Cc1cc2c(cc3n2CC(C)(C(=O)NC2CCCCCCC2)N(CCc2ccc(Cl)cc2)C3=O)o1 (stereo not drawn)	i
CCCCNC(=O)c1nnn2cc(-c3ccc(Cl)cc3)[nH]c(=O)c12	i
O=C(N[C@@H]1CN(C(=O)c2[nH]nc3c2CCc2ccccc2-3)CC[C@@H]1CO)c1ccccc1	i
CN(CCN1CCCCCC1)C(=O)c1cc(COc2ccccc2)[nH]n1	i
CC1(C(=O)NCc2ccccc2)Cn2c(nc3ccccc32)C(=O)N1Cc1ccc(Cl)cc1 (stereo not drawn)	i
O=Nc1ccc2oc(=O)ccc2c1	+
Cc1oc(C(=O)O)cc1COc1ccc2c(-c3ccccc3)cc(=O)oc2c1	i
COc1ccccc1CNC(=O)CCc1nnc2n(CCCOC(C)C)c(=O)c3ccccc3n12	i
COc1cc(N2CCOCC2)ccc1Nc1ncc(F)c(Nc2ccccc2NS(C)(=O)=O)n1	+
COc1ccc(-c2cc3n(n2)CC(C)(C(=O)NCc2ccccc2OC)N(CCC2=CCCCC2)C3=O)cc1 (stereo not drawn)	i
CCNC(=O)[C@H]1O[C@@H](n2cnc3c(N)nc(NCCc4ccc(CCC(=O)O)cc4)nc32)[C@H](O)C1O (stereo partly drawn)	i
CCCn1c(=O)c2ccc(C(=O)NC(C)C)cc2n2c(SCC(=O)Nc3ccccc3OC)nnc12	i
CCc1cc2c(cc3n2CC(C(=O)NC2CCCCCCC2)(c2ccccc2)N(Cc2ccccc2)C3=O)s1 (stereo not drawn)	i
Cc1cccc(NC(=O)Cn2nc3n(C(C)C)c(=O)c4ccc(C(=O)NC5CCCCC5)cc4n3c2=O)c1	i
O=C(NCc1ccc(Cl)cc1)c1ccc2cc[nH]c2n1	i
CCC(C)NC(=O)c1ccc2c(=O)n(C)c3nn(Cc4cccc(OC)c4)c(=O)n3c2c1 (stereo not drawn)	i
N#Cc1ccc(CN2CCC3(CNc4ccccc4[S+](=O)([O-])N3)C2)cc1 (stereo not drawn)	i
CCOc1ccc(C(=O)Cn2nc3n(Cc4ccc(C)cc4)c(=O)c4ccccc4n3c2=O)cc1	i
CC(C)CCn1c(=O)c2ccccc2n2c(=O)n(CC(=O)Nc3ccccc3F)nc12	i
CCCn1c(=O)c2ccc(C(=O)NC3CCCC3)cc2n2c(=O)n(CC(=O)c3cccc(Cl)c3)nc12	i
COc1cc2ncnc(Oc3cccc(NC(=O)Nc4cc(C(C)(C)C(F)(F)F)on4)c3)c2cc1OC	i
CCCn1c(=O)c2cc(Cl)ccc2n2c(SCc3ccc(F)cc3)nnc12	i
CC1OC(OC2C(OC(=O)[C@]34CCC(C)(C)C[C@H]3C3=CCC5[C@@]6(C)CC[C@H](OC7OC(C(=O)O)C(O)C(O)C7O)C(C)(C)C6CC[C@@]5(C)[C@]3(C)CC4O)OC(CO)C2O)C(O)C(O)C1OC1OCC(O)C(O)C1O (stereo partly drawn)	+
Cc1noc2c(NCCCn3ccnc3)cc(-c3ccccn3)nc12	i
SMILES	Methyltransferases
COc1cc(/C=C/C=O)cc(OC)c1O[C@@H]1O[C@H](CO)[C@@H](O)[C@H](O)[C@H]1O	i
CC(=O)OC1C(O)CC(O[C@@H]2O[C@H](CO)[C@@H](O)[C@H](O)[C@H]2O)C2CCC3C(=O)OC(c4ccoc4)CC3(C)C21 (stereo partly drawn)	i
Cc1ccc(N2C(=O)c3cc(-c4cccs4)nn3CC2(C)C(=O)NC2CCCCC2)cc1C (stereo not drawn)	i
COCCN1Cc2sccc2N(CC(O)COc2ccc(OC)cc2)CCC1=O (stereo not drawn)	i
O=C(c1ccccn1)N1C[C@@H]2C[C@H](C1)c1ccc(NS(=O)(=O)Cc3ccccc3)c(=O)n1C2	i
CCc1ccc(NC(=O)CSc2nnc3n(CCc4ccccc4)c(=O)c4ccccc4n23)cc1	i
COC(=O)C1=COC(O[C@@H]2O[C@H](COC(=O)/C=C/c3ccc(O)cc3)[C@@H](O)[C@H](O)[C@H]2O)C2C(CO)=CCC12 (stereo partly drawn)	i
CC(=O)c1c(C)c2cnc(Nc3ccc(N4CCNCC4)cn3)nc2n(C2CCCC2)c1=O	i
CCCC(C)N1CC2(CCN(C(=O)c3cnn4c3CCCC4)CC2)OC1=O (stereo not drawn)	i
